# Reference: PubChem BioAssay
# Active and inactive are the calls of the source.
# Legend:
# [1] = small molecules captured by biotinylated probe aFSTL3 – biochemical, small-molecule microarray, fluorescence 635/667, stem cell growth factor project, primary screen (AID 1064); settings: higher = more signal;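 further: measures binding of the biotinylated anti-FSTL3 antibody to printed compounds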
# [2] = binders from COS7 lysate, DM2A8 probe, primary screen, torsin A project, cell lysate, small-molecule microarray, fluorescence 635/667 (AID 1065); settings: higher = more signal, COS7 lysate expressing mutant human TOR1A
# [3] = small molecules captured by biotinylated probe aFGF2 – biochemical, small-molecule microarray, fluorescence 635/667, stem cell growth factor project, primary screen (AID 1067); settings: higher = more signal;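 further: measures binding of biotinylated aFGF2 protein to printed compounds on slides; z-score merges feature fluorescence and signal-to-noise across triplicate slides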
# [4] = small molecules captured by biotinylated probe aFGF10 – biochemical, small-molecule microarray, fluorescence 635/667, stem cell growth factor project, primary screen (AID 1071); settings: higher = more signal;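 further: score merges 667 nm spot intensity and signal to noise from triplicate slides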
# [5] = molecular target: Neurogenic locus notch homolog protein 2 (Homo sapiens) (UniProt Q04721); assay: small molecules binding Notch2 protein – biochemical, small-molecule microarray, 635 nm fluorescence, stem cell growth factors, primary screen (AID 1073); settings: higher = more signal
# [6] = molecular target: Pro-neuregulin-1, membrane-bound isoform (Homo sapiens) (UniProt Q02297); assay: small molecules binding neuregulin-1 protein – biochemical, small-molecule microarray, fluorescence 635/667, psychiatric disease protein project, primary screen (AID 1075); settings: NRG1 binding, 635 nm fluorescence, higher = more signal;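 further: score combines 667 nm spot fluorescence with signal to noise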
# [7] = test system: Neuregulin-1 EGF-like domain; assay: small molecules binding NRG1 EGF domain – biochemical, small-molecule microarray, 635 nm fluorescence, primary screen (AID 1081); settings: higher = more signal;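 further: binding of the protein to compounds printed on small-molecule microarray slides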
# [8] = FRG1 expression reporter modulators in myotubes – cell-based, C2C12 myotubes, firefly/Renilla luciferase, luminescence, FRG1 inhibition for FSHD, primary screen (AID 1084); settings: FRG1 promoter luciferase, higher = more signal, called active from +8 up or from −8 down
# [9] = small molecules captured by biotinylated probe aFST – biochemical, small-molecule microarray, fluorescence 635/667, stem cell growth factor project, primary screen (AID 1086); settings: higher = more signal;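 further: score merges 667 nm fluorescence with signal-to-noise of each printed compound spot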
# [10] = binders of probe aHhip on microarray, primary screen, stem cell growth factor project, biochemical, small-molecule microarray, fluorescence 635/667 (AID 1087); settings: higher = more signal;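 further: score merges spot fluorescence at 667nm with spot signal to noise ratio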
# [11] = test system: PRMT1 (protein arginine N-methyltransferase 1); assay: small molecules binding arginine methyltransferase PRMT1 – biochemical, small-molecule microarray, 635 nm fluorescence, primary screen (AID 1088); settings: higher = more signal;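 further: binding of Prmt1 protein to compounds spotted on small-molecule microarray slides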
# [12] = growth effects on S. cerevisiae YJM789 – YJM789 clinical isolate, OD600, 24 h, basal, primary screen (AID 1089); settings: higher = more signal, called active from +8 up or from −8 down;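 further: growth of clinical yeast isolate S. cerevisiae YJM 789 seeded 1000 cells per well; test concentration not given here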
# [13] = S. pombe growth modifiers, basal conditions – strain 972, OD600, 24 h, no modulator, primary screen (AID 1090);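 further: basal condition with compound alone and no growth modifier present; test concentration not given here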; settings: S. pombe 972 growth, higher = more signal, called active from +8 up or from −8 down
# [14] = budding yeast growth modifiers under rapamycin – strain BY4716, OD600, 96 h, primary screen (AID 1091); further: test concentration not given here; settings: S. cerevisiae BY4716 + rapamycin, higher = more signal, called active from +8 up or from −8 down
# [15] = molecular target: Torsin-1A-interacting protein 2 (Homo sapiens) (UniProt Q8NFQ8); assay: small molecules binding lysate-expressed LULL1 – cell lysate, human LULL1 lysate, 635/667 nm fluorescence, primary screen (AID 1092); settings: small-molecule microarray, hLULL1 lysate binding, 635 nm fluorescence; higher = more signal;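 further: probe is lysate of COS7 cells overexpressing human LULL1; score merges per-feature 667 nm fluorescence with signal-to-noise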
# [16] = optical density change of DRC41 E. coli – strain DRC41, OD650, 24 h, E. coli filamentation project, primary screen (AID 1093);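 further: MC1000 strain lacking acrAB efflux and sulA so SOS filamentation is blocked; test concentration not given here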; settings: E. coli DRC41 growth, higher = more signal, called active from +8 up or from −8 down
# [17] = probe aLefty2 binding to arrayed compounds – biochemical, biotinylated probe, 635/667 nm fluorescence, primary screen (AID 1094); settings: small-molecule microarray, higher = more signal;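 further: score merges spot fluorescence near 667 nm with spot signal-to-noise ratio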
# [18] = test system: Noggin (protein binding on small-molecule microarray); assay: small molecules binding Noggin protein – biochemical, 635/667 nm fluorescence, primary screen (AID 1095); settings: 635 nm fluorescence, higher = more signal;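 further: score merges 667 nm feature fluorescence with signal to noise over triplicate slides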
# [19] = molecular target: Neurogenic locus notch homolog protein 3 (Homo sapiens) (UniProt Q9UM47); assay: small molecules binding NOTCH3 protein – biochemical, 635/667 nm fluorescence, primary screen (AID 1096); settings: small-molecule microarray, 635 nm fluorescence, higher = more signal
# [20] = probe aEGFR binding to arrayed compounds – biochemical, biotinylated probe, 635/667 nm fluorescence, primary screen (AID 1097); settings: small-molecule microarray, higher = more signal;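 further: probe is a biotinylated anti-EGFR antibody binding compounds printed on slides; score combines fluorescence near 667 nm and signal to noise of each spot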
# Chain of Pro-neuregulin-1, membrane-bound isoform (Homo sapiens) (Q02297 whole entry, looked up, the tested form may be a part, canonical isoform): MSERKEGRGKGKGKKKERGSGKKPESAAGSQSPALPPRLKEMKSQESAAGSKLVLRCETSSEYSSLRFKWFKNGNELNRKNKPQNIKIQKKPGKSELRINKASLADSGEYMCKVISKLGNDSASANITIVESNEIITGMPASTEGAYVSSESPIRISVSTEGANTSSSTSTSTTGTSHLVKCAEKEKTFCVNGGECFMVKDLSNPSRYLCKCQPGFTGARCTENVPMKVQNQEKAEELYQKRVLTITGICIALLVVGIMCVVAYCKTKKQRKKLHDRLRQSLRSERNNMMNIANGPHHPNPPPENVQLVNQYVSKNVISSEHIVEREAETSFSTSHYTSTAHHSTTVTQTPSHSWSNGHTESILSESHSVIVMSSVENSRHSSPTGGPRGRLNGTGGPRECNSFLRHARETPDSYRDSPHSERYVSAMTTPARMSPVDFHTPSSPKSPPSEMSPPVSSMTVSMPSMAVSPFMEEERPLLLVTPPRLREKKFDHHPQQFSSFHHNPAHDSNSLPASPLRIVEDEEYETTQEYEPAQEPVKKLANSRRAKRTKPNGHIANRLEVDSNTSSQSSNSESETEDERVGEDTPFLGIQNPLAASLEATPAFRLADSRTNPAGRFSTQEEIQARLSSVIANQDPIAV
# Chain of Neurogenic locus notch homolog protein 2 (Homo sapiens) (Q04721 whole entry, looked up, canonical isoform): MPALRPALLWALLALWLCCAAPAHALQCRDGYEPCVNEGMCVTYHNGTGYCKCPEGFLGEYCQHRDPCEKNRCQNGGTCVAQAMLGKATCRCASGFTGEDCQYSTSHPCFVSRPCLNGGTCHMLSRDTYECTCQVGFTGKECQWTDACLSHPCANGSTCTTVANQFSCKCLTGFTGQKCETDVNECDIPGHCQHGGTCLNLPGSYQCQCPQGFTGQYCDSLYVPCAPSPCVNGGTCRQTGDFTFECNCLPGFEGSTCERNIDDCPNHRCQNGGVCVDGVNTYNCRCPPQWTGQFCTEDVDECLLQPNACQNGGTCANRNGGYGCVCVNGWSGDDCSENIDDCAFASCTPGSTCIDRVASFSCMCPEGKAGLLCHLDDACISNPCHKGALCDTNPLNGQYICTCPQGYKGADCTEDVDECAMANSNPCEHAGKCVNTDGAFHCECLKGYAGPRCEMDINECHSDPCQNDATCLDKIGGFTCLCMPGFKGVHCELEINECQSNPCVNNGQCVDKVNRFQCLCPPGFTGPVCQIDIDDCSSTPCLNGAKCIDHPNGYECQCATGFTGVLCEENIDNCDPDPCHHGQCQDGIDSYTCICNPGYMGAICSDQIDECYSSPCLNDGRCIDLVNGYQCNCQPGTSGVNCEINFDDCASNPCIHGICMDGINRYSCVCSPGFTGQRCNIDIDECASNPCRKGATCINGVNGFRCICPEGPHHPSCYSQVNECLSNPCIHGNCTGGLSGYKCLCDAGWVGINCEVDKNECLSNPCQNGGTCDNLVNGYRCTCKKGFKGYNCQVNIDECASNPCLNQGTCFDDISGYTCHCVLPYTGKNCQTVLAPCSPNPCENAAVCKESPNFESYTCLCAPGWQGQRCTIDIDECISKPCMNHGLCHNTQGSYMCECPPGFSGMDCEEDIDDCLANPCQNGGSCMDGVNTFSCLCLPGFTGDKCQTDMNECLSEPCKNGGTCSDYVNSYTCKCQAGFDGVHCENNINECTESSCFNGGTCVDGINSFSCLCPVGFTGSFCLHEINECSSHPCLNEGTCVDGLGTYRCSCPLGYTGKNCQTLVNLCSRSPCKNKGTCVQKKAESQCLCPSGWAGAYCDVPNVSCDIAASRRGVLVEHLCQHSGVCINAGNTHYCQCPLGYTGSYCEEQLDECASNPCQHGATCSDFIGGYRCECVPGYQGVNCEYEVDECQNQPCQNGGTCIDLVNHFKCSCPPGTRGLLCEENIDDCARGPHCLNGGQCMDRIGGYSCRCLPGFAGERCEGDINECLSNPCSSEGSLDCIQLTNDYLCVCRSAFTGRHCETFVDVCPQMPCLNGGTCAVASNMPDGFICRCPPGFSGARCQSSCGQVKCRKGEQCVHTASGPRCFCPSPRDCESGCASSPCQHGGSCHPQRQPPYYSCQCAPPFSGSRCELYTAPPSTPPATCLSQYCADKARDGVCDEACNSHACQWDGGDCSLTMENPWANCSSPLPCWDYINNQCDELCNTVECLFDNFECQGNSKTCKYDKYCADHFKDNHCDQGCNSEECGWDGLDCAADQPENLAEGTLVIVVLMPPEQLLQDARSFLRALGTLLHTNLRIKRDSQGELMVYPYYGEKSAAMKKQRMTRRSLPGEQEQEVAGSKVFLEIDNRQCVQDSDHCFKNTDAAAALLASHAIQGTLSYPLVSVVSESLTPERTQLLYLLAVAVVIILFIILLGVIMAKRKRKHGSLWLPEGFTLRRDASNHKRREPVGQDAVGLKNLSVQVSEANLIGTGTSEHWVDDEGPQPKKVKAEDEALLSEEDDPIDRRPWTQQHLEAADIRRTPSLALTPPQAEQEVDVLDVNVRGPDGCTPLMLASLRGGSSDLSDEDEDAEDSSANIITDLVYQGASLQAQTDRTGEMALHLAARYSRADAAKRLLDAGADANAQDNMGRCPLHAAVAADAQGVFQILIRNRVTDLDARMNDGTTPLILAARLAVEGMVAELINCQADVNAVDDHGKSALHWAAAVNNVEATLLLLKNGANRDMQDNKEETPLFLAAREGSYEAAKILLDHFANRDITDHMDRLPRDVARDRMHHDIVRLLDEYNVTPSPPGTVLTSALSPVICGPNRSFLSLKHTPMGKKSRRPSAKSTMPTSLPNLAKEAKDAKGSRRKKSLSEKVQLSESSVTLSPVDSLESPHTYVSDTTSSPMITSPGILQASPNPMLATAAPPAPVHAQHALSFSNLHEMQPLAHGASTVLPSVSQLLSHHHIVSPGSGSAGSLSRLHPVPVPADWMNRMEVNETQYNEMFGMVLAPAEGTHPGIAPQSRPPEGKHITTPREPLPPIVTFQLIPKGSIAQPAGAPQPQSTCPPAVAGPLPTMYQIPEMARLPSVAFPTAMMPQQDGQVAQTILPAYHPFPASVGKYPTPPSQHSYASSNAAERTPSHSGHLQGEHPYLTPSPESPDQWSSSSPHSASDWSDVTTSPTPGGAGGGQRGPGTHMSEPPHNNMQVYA
# Chain of Torsin-1A-interacting protein 2 (Homo sapiens) (Q8NFQ8 whole entry, looked up): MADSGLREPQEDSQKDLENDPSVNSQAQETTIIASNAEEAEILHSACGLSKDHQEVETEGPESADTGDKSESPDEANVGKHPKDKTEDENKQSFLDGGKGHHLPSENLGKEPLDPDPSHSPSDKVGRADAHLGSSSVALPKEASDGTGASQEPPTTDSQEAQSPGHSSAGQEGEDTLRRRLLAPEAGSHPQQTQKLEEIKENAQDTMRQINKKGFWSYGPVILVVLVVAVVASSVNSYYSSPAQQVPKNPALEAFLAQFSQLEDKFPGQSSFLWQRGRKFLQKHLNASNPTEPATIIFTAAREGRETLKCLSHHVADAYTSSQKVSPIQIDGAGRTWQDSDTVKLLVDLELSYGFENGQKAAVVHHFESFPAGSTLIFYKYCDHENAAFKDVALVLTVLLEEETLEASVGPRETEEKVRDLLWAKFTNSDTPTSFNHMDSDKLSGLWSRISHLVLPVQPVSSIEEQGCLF
Compound,composite z-score [1],composite z-score [2],composite z-score [3],composite z-score [4],composite z-score [5],composite z-score [6],composite z-score [7],z-score [8],composite z-score [9],composite z-score [10],composite z-score [11],z-score [12],z-score [13],z-score [14],composite z-score [15],z-score [16],composite z-score [17],composite z-score [18],composite z-score [19],composite z-score [20]
CCOC(=O)C[C@H]1[C@H](OC(=O)c2ccc(-c3ccccc3)cc2)[C@@H](NC(=O)c2ccc(-c3ccccc3)cc2)c2cc(OCCCO)ccc2N1C(=O)Cc1ccc(OC)cc1,-0.263,-0.0676,-0.0525,0.0168,0.306,0.168,-0.489,0.712 (inactive),0.425,-0.226,-0.007,-0.907 (inactive),0.321 (inactive),0.16 (inactive),0.856,-0.963 (inactive),-0.0196,-0.31,-0.166,-0.0505
COc1ccc([Si](C)(C)[C@H]2[C@H](CCn3cc([C@H](O)c4ccccc4)nn3)O[C@@]3(C(=O)N(Cc4cccc(N5CCC5=O)c4)c4ccccc43)[C@@H]2C)cc1,0.386,0.238,-0.0894,0.164,-0.404,-0.0001,0.557,-1.99 (inactive),-0.0509,-0.191,0.423,-1.89 (inactive),0.399 (inactive),1.82 (inactive),0.276,1.41 (inactive),-0.196,0.806,0.349,-0.167
N#Cc1ccc(NN2C(C(O)c3ccc([N+](=O)[O-])cc3)C=CC3C(=O)N(c4ccccc4)C(=O)C32)cc1 (stereo not given),0.298,-0.0479,0.11,0.921,1.59,1.66,1.35,0.536 (inactive),0.899,-0.287,0.698,-0.0094 (inactive),1.2 (inactive),1.39 (inactive),3.29,-1.75 (inactive),0.0478,-0.299,1.06,0.0478
C=CCOC(=O)[C@H]1[C@@H]2C(=O)O[C@@H](c3ccccc3)[C@@H](c3ccccc3)N2[C@@H](c2ccc(OCCOC(=O)[C@@H]3C[C@@H]4C(=O)N5CCC[C@H]5C(=O)N4[C@@H]3c3ccc(O)cc3)cc2)[C@]12C(=O)Nc1ccccc12,-0.212,0.434,-0.108,0.282,0.356,0.771,1.28,-0.105 (inactive),0.328,-0.249,1.53,0.821 (inactive),1.64 (inactive),3.79 (inactive),2.63,0.621 (inactive),-0.0984,1.15,0.799,-0.096
COCCOC(=O)N1C(=O)[C@@]2(c3ccccc31)[C@H](C(=O)Nc1nc3ccccc3s1)[C@H]1C(=O)O[C@H](c3ccccc3)[C@H](c3ccccc3)N1[C@@H]2c1ccc(OCCO)cc1,0.001,0.686,-0.0426,0.738,0.907,0.897,1.18,2.77 (inactive),0.381,-0.117,1.54,1.13 (inactive),1.36 (inactive),3.37 (inactive),3.23,1.07 (inactive),-0.0767,1.76,1.13,-0.0581
CCOC(=O)C1=CCC(C(C)(C)C)N(S(=O)(=O)c2ccc(C)cc2)C1 (stereo not given),-0.735,2.2,0.0954,1.23,1.49,0.673,1.19,-2.07 (inactive),0.533,0.0139,1.54,-0.792 (inactive),-1.75 (inactive),1.66 (inactive),3.3,-0.756 (inactive),0.0277,1.47,1.13,0.139
COC(=O)[C@@]1(Cc2ccc(OC)cc2)[C@H]2c3cc(C(=O)N4CCCC4)n(Cc4ccccn4)c3C[C@H]2CN1C(=O)c1ccccc1,0.381,0.765,0.396,1.11,1.66,2.1,1.4,2.78 (inactive),1.01,0.501,0.897,0.627 (inactive),0.482 (inactive),1.33 (inactive),3.86,0.245 (inactive),0.346,-0.404,0.979,0.155
CCOC(=O)[C@H]1C/C=C/C[C@H](C(=O)OCC)C(=O)O[C@H]2[C@@H](OC)O[C@H](CO)[C@@H](OC(=O)Nc3ccc4c(c3)OCO4)[C@@H]2OC1=O,-0.267,0.451,0.0302,0.718,0.235,1.5,1.25,0.891 (inactive),0.0008,-0.212,0.921,1.12 (inactive),0.079 (inactive),6.03 (inactive),2.35,1.59 (inactive),-0.0238,-0.259,0.145,-0.071
COc1ccc(C#Cc2ccc3c(c2)[C@]2(C(=O)N3)[C@H](c3ccc(O)cc3)N3[C@H](c4ccccc4)[C@H](c4ccccc4)OC(=O)[C@H]3[C@@H]2C(=O)NC[C@H](O)c2ccccc2)cc1,-0.127,0.0172,-0.0599,0.776,0.757,0.563,1.15,0.72 (inactive),0.317,-0.288,0.958,2.29 (inactive),0.241 (inactive),1.75 (inactive),2.17,0.864 (inactive),-0.0778,0.897,1.01,0.0221
C=C(C(=O)CC[C@H](OC(C)=O)c1ccc(OCCO)cc1)C(C)C,-0.398,0.194,-0.134,0.991,1.49,0.0987,-0.108,-2.5 (inactive),0.0745,0.174,1.19,-24.6 (active),-20.5 (active),-4.29 (inactive),0.739,2.11 (inactive),-0.212,1.22,0.801,-0.156
CC(C)N1CC=CC23O[C@@H]4C=CCOC(=O)[C@@H]4[C@H]2C(=O)N(CCO)[C@@H]3C1=O (stereo not given in full),0.283,-1.72,-0.187,-0.484,-1.11,0.247,1.02,0.188 (inactive),-0.634,-0.397,0.53,1.14 (inactive),0.24 (inactive),-0.938 (inactive),3.37,0.73 (inactive),-0.328,-0.431,0.173,-0.287
CC(C)CNC(=O)[C@@H]1c2ccccc2C(=O)N(Cc2cc(C(F)(F)F)cc(C(F)(F)F)c2)[C@H]1c1ccc(CO)cc1,0.491,-0.249,0.071,-0.365,-0.744,-0.27,0.401,0.53 (inactive),0.0438,0.224,0.457,0.976 (inactive),-0.989 (inactive),-0.706 (inactive),0.557,-0.381 (inactive),0.104,-0.96,-0.977,-0.0682
COCCCNC(=O)[C@@]1(CCC(=O)OC(C)(C)C)N=C(c2ccc(OCCCO)cc2)O[C@H]1c1ccccc1CN=[N+]=[N-],-0.073,-0.158,-0.0724,0.527,1.67,1.59,1.27,2.42 (inactive),1.53,0.238,1.26,-0.187 (inactive),-0.738 (inactive),-0.363 (inactive),3.74,0.316 (inactive),0.194,0.624,1.06,0.305
Cc1ccccc1C(O)C1C=CC2C(=O)N(C)C(=O)C2N1Nc1ccccc1 (stereo not given),0.413,0.526,-0.0035,0.0865,1.22,2.05,1.14,0.772 (inactive),0.842,-0.0994,1.25,-0.145 (inactive),-0.885 (inactive),-0.0194 (inactive),2.98,-1.43 (inactive),0.149,-0.657,0.993,-0.0634
COc1ccc([Si](C)(C)[C@@H]2[C@@H](CCn3cc([C@H](O)c4ccccc4)nn3)O[C@]3(C(=O)N(Cc4cccc(N5CCOC5=O)c4)c4ccccc43)[C@H]2C)cc1,0.752,-0.268,-0.152,-0.368,-1.11,0.0895,-0.0072,1.34 (inactive),-0.64,-0.236,-0.217,1.56 (inactive),1.45 (inactive),3.61 (inactive),0.697,0.894 (inactive),-0.117,-0.89,-1.29,-0.278
COC(=O)[C@@]1(Cc2ccc(F)cc2)[C@H]2c3cc(C(=O)N(C)C)n(CCc4ccccn4)c3C[C@H]2CN1C(=O)c1ccccc1,0.681,0.466,0.723,0.759,1.52,0.183,1.09,1.98 (inactive),2.35,0.178,1.16,2.9 (inactive),0.423 (inactive),-0.616 (inactive),3.94,0.196 (inactive),-0.0278,0.259,0.861,0.709
CC(C)C(O)C1C=CC2C(=O)N(c3ccccc3)C(=O)C2N1Nc1ccc(C#N)cc1 (stereo not given),0.946,0.303,0.238,1.07,1.7,1.72,1.23,0.596 (inactive),1.49,-0.168,1.04,-0.108 (inactive),0.349 (inactive),1.39 (inactive),3.17,-0.364 (inactive),0.576,-0.388,0.903,0.154
O=C1O[C@H](c2ccccc2)[C@H](c2ccccc2)N2[C@H]1[C@@H](C(=O)O)[C@]1(C(=O)Nc3ccc(C#CC4=CCCCC4)cc31)[C@H]2c1ccc(OCCO)cc1,-0.0152,0.651,-0.0438,1.09,1.44,1.77,1.34,0.448 (inactive),1.03,-0.0672,1.54,2.1 (inactive),1.14 (inactive),-0.1 (inactive),3.06,-0.413 (inactive),-0.0104,1.34,1.1,-0.0657
